CHT block – inhibits the human high affinity choline transporter. 0.86% of 310,000 active. B-score at 10 µM. Q9GZV3. CHT-expressing cells, membrane potential dye, choline response; hits give low values;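 active = B-score over 3 SD under the library average, and starting fluorescence ratio not unusually high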;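 also: choline stimulus applied at its EC90 after an EC20 pre-addition; B-score computed on integrated fluorescence ratio after choline addition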
Target sequence (Q9GZV3 whole entry, looked up): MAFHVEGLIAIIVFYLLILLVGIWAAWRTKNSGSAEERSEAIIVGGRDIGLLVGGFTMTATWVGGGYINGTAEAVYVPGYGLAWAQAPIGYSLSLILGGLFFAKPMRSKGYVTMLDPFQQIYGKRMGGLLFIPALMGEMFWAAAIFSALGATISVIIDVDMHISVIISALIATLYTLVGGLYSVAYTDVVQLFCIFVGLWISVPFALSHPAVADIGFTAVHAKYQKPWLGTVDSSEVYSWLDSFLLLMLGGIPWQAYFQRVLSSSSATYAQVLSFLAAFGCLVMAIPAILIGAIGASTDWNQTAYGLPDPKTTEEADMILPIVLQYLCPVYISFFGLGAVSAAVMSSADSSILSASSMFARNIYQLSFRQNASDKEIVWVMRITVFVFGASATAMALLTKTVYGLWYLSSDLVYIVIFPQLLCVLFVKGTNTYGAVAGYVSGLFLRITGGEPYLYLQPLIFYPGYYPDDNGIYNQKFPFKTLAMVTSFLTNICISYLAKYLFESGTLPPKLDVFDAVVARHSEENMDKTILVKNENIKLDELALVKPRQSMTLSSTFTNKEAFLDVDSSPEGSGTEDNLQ
EP2 antag – EP2 receptor (human) inhibition | P43116 | 0.52% of 260,000 active | inhibition, % at 25 µM | AID 1422 | C6 glioma cells expressing human EP2, cAMP TR-FRET; cells stimulated with saturating PGE2;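 active = percent inhibition above 40 after rounding to a whole number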;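 also: rat C6 glioma host cells with rolipram phosphodiesterase inhibitor present; the protocol text gives 20 µM as final concentration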
EP2 mod – modulates human prostaglandin E2 receptor EP2 signaling. P43116. EP2-expressing cells, cAMP HTRF FRET, PGE2 co-stimulation. induction, % at 25 µM. 0.83% of 260,000 active. AID 940;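 active = compounds whose cAMP rise, as percent of the full-agonist control response, exceeds 60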;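 also: rat C6 glioma line stably carrying human EP2 under a CMV promoter; the protocol text gives 20 µM as final concentration; 100% = response of wells given 1 µM PGE2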
CHT allo act – human CHT allosteric activation; Q9GZV3; CHT-expressing cells, membrane potential dye, choline EC20; hits give high values; LV-AA mutant CHT in HEK293 cells; B-score at 10 µM; 0.49% of 310,000 active;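 active = initial fluorescence not abnormally high and integrated response B-score, plate-corrected, over 3 SD above library mean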
* = called active by the depositor; ! = not confirmed by another sample. The list is not random: actives were taken first. Their share in the collection is about 2.1%.

For COc1ccc(C(=O)N2CCC(c3nc(C)ncc3-c3ccncc3)CC2)o1 the results were EP2 mod -53.
`Cc1cc(C(=O)COC(=O)C2=NNC(=O)CC2)c(C)n1-c1ccccc1` gave CHT block inactive, EP2 antag 0, EP2 mod 22 and CHT allo act inactive.
`Cc1cccc(C(=O)NNC(=O)CSc2ncnc3sc(C)c(C)c23)c1` gave EP2 antag 11 and EP2 mod -79.
Screening COc1ccc(O)c(CN(Cc2ccccn2)C2CC(C)(C)NC(C)(C)C2)c1 returned EP2 antag 3 and EP2 mod 4.
CC1=CN2C(=N)/C(=C/c3ccc([N+](=O)[O-])o3)C(=O)N=C2S1 was read as CHT block inactive, EP2 antag 104*, EP2 mod -10 and CHT allo act inactive.
Cc1noc(C)c1COC(=O)c1cc(F)c(F)cc1Cl was read as CHT block inactive, EP2 antag 9, EP2 mod 33 and CHT allo act inactive.
Cn1c(=O)c2c(nc(NCCNc3nc4c(c(=O)n(C)c(=O)n4C)n3C)n2C)n(C)c1=O was read as EP2 antag 45* and EP2 mod 20.
S=c1[nH]nc(Cc2cccs2)n1-c1ccccc1 was read as CHT block inactive, EP2 mod 4 and CHT allo act inactive.
For CCOc1ccc(-n2c(=S)sc3c(=O)[nH]c(SCC(=O)N4CCC(C)CC4)nc32)cc1 the results were CHT block inactive, EP2 antag -2, EP2 mod 62* and CHT allo act inactive.
Cc1cc(C)cc(NS(=O)(=O)c2ccc(NC(=S)NC(=O)c3cccs3)cc2)c1 was read as CHT block inactive, EP2 antag 42*, EP2 mod -87 and CHT allo act inactive.
C/C(=N\[N-]C(=[SH+])SCc1ccccc1)c1ccccn1.[Cl][Cu] was read as EP2 antag 88* and EP2 mod -47.
CCCC(c1nnnn1Cc1cccs1)N1CCN(C2CCCC2)CC1 (configuration not stated) was read as CHT block inactive, EP2 antag 8, EP2 mod 3 and CHT allo act 6.3*.
CC(=O)N(c1nc(CCl)cs1)c1ccc(C)cc1C was read as CHT block inactive, EP2 antag 10, EP2 mod 62* and CHT allo act inactive.
For CC(C)(C)Nc1nc2cc([N+](=O)[O-])ccc2o1 the results were CHT block inactive, EP2 antag 11, EP2 mod -56 and CHT allo act inactive.
For Cc1ccc(-n2nnnc2C(Cl)(Cl)c2nnnn2-c2ccc(C)cc2)cc1 the results were CHT block inactive, EP2 antag 91*, EP2 mod -5 and CHT allo act inactive.
CCOc1ccccc1N1CCN(C(=O)CC(C)(C)C)CC1 was read as CHT block inactive, EP2 antag 10, EP2 mod 3 and CHT allo act inactive.
O=C(Nc1ccccc1)N1CCN(CCc2ccccc2)CC1 was read as CHT block inactive, EP2 antag 9, EP2 mod 11 and CHT allo act inactive.
`Cc1[nH]n(-c2ccccc2)c(=O)c1/C=N/NC(=O)c1cccc([N+](=O)[O-])c1` gave CHT block inactive, EP2 antag 20, EP2 mod -6 and CHT allo act inactive.
Screening CN(C)c1ccc(NC(=O)CN2CCC(c3nc4ccccc4s3)CC2)cc1 returned EP2 antag 11 and EP2 mod -110.
CCCC(=Nc1ccccc1OC)C1=C(O)CC(c2ccccc2)CC1=O (configuration not stated) was read as CHT block inactive, EP2 antag 11, EP2 mod 6 and CHT allo act inactive.
For NC(N)=N/N=C/c1ccc(OCc2ccccc2Cl)cc1 the results were CHT block inactive, EP2 antag 96*, EP2 mod 33 and CHT allo act inactive.
Screening COC(=O)C1=CN(C2CC2)C=C(C(=O)OC)C1c1ccc(C(=O)OC)cc1 returned CHT block inactive, EP2 antag 5, EP2 mod 61* and CHT allo act inactive.
`COc1ccc(C(=O)N/N=C2\C(=O)c3c(C)cc(C)cc3CC2(C)C)cc1` gave EP2 antag 53* and EP2 mod -12.
`CC(C)(C)C1=CC=C(C(C)(C)C)C(=O)C1=O` gave CHT block inactive, EP2 antag 102*, EP2 mod -47 and CHT allo act inactive.
`CC[N+](CC)(CC)CCNC(=O)c1c(O)c2ccccc2[nH]c1=O` gave EP2 antag 8 and EP2 mod -14.
For Cn1c(SCC#N)nnc1-c1ccc(Br)cc1 the results were EP2 antag 1 and EP2 mod -13.
For O=C(O)/C=C/c1cccc(NC(=O)c2ccccc2)c1 the results were CHT block inactive, EP2 antag 7, EP2 mod 93* and CHT allo act inactive.
CCCN(CCC)C(=O)NC1CC(=O)N(c2ccc(OC)cc2)C1 (configuration not stated) was read as CHT block inactive, EP2 antag 68*, EP2 mod -8 and CHT allo act inactive.
For CC1=c2c(oc3cc(O)c(Nc4c(C)cc(O)cc4O)c(C)c23)=CC(=O)C1=Nc1c(C)cc(O)cc1O the results were EP2 antag 53* and EP2 mod -7.
For CCOC(=O)CSc1nc(-c2ccccc2)nc2ccc(F)cc12 the results were CHT block inactive, EP2 antag 5, EP2 mod 55 and CHT allo act inactive.
`Cc1ccc(S(=O)(=O)Oc2ccc(/C=C3\C(=N)N4N=C(S(C)(=O)=O)SC4=NC3=O)cc2)cc1` gave CHT block -6.4* and CHT allo act inactive.
CC(C)OCCCn1c(=N)c(C(N)=S)cc2c(=O)n3ccccc3nc21 was read as CHT block inactive, EP2 antag 4, EP2 mod 25 and CHT allo act 6.6*.
Screening CC(=O)Nc1nnc(SCC(=O)NCc2ccc(C)cc2)s1 returned EP2 antag 6 and EP2 mod -9.
`O=C(COC(=O)[C@@H]1CCCN1S(=O)(=O)c1ccc(Cl)cc1)NC12CC3CC(CC(C3)C1)C2` gave CHT block inactive, EP2 antag 68*, EP2 mod 14 and CHT allo act inactive.
Screening CN(C)CCCN1c2ccccc2Sc2cnccc21 returned EP2 antag 45* and EP2 mod -16.
CCCn1c(SCC(=O)Nc2ccc(CC)cc2)nc2c1c(=O)n(C)c(=O)n2C was read as EP2 antag 7 and EP2 mod -50.
For Cc1sc2ncnc(SCC(=O)Nc3nc(-c4ccccc4)cs3)c2c1C the results were EP2 antag 19 and EP2 mod -11.
For Cc1ccc(CN(Cc2cnc[nH]2)C2CC(C)(C)NC(C)(C)C2)o1 the results were EP2 antag 3 and EP2 mod 15.
For c1ccc(CSc2nnc3c4c5c(sc4nc(C4CC4)n23)CCCC5)nc1 the results were EP2 antag 14 and EP2 mod -11.
For CCn1c(SCC(=O)Nc2cccc(C)c2)nnc1-c1cccnc1 the results were EP2 antag 2 and EP2 mod -23.
CC[n+]1c(/C=C/c2ccc(N(C)C)cc2)ccc2ccccc21 was read as CHT block inactive, EP2 antag 66*, EP2 mod -49 and CHT allo act inactive.
`CN(C(=O)Cn1nc(-c2cccc3ncccc23)oc1=O)C1CCCCC1` gave EP2 antag 10 and EP2 mod -54.

Screens as filed in PubChem.
